Data published in the antibiotic and cytotoxicity screens of Wong et al. (2023).
Among all 39,000 compounds or so, about 3,300 (8.5%) were called active. Many of the other results were omitted from the sample, so actives are more common in it than they were.

The compounds below were run on HepG2 (assay: cytotoxicity call (relative viability < 0.9)). Conditions: 10 µM.

Row | SMILES | cytotoxicity call
1 | C[C@H]1CCCCO[C@H](CN(C)Cc2ccc(C(F)(F)F)cc2)[C@@H](C)CN([C@@H](C)CO)C(=O)c2cc(NC(=O)CCCN(C)C)ccc2O1 | active
2 | COc1ccc(S(=O)(=O)N(C)C[C@H]2Oc3ccc(NC(=O)Cc4ccccc4)cc3CC(=O)N([C@@H](C)CO)C[C@@H]2C)cc1 | inactive
3 | Cc1ccc(S(=O)(=O)Nc2cccc3c2O[C@@H](CN(C)C(=O)Nc2cccc4ccccc24)[C@H](C)CN([C@@H](C)CO)C3=O)cc1 | inactive
4 | Cc1noc(C)c1NC(=O)N(C)C[C@@H]1Oc2ncc(C#CCN(C)C)cc2C(=O)N([C@@H](C)CO)C[C@H]1C | inactive
5 | CC(C)N1C[C@H](C)[C@@H](CN(C)Cc2ccc(Cl)cc2)Oc2c(NC(=O)c3ccncc3)cccc2C1=O | inactive
6 | Cc1nn2cc(CN)nc2s1 | inactive
7 | C=CC(C1=CC(=O)C=CC1=O)c1ccccc1 (stereo unspecified) | active
8 | Cn1cncc1[C@@](N)(c1ccc(Cl)cc1)c1ccc2c(c1)c(-c1cccc(Cl)c1)cc(=O)n2C | active
9 | C[C@H]1CCCCO[C@H](CN(C)C(=O)Nc2cccc3ccccc23)[C@@H](C)CN([C@@H](C)CO)C(=O)c2cc(NC(=O)Nc3ccccc3)ccc2O1 | inactive
10 | C[C@@H]1CCCCO[C@H](CN(C)C(=O)NC2CCCCC2)[C@@H](C)CN([C@H](C)CO)C(=O)c2cc(NC(=O)Nc3ccccc3)ccc2O1 | inactive
11 | C[C@@H]1CN([C@H](C)CO)S(=O)(=O)c2ccc(C#C[C@@H](C)O)cc2O[C@H]1CN(C)C(=O)c1ccncc1 | inactive
12 | C[C@H](CO)N1C[C@H](C)[C@H](CN(C)C(=O)NC2CCCCC2)OCCCC[C@H](C)Oc2ccc(NC(=O)Nc3ccccc3)cc2C1=O | inactive
13 | c1ncc(CC2CCNCC2)[nH]1 | inactive
14 | C[C@@H]1CN([C@H](C)CO)C(=O)c2cccc(NC(=O)c3cnccn3)c2O[C@@H]1CN(C)Cc1ccc2c(c1)OCO2 | inactive
15 | C[C@@H]1CN([C@H](C)CO)C(=O)c2cc(NC(=O)Nc3ccc(C(F)(F)F)cc3)ccc2O[C@@H]1CN(C)Cc1ccc(Oc2ccccc2)cc1 | active
16 | C[C@H]1CN([C@@H](C)CO)C(=O)c2cc(NC(=O)Nc3ccc(C(F)(F)F)cc3)ccc2O[C@@H]1CN(C)C(=O)NC1CCCCC1 | inactive
17 | Cc1ccc(S(=O)(=O)Nc2ccc3c(c2)C(=O)N([C@H](C)CO)C[C@@H](C)[C@@H](CN(C)S(=O)(=O)c2ccc(C)cc2)OCCCC[C@@H](C)O3)cc1 | inactive
18 | CS(=O)(=O)NC[C@@]12COC[C@H]1CN(C(=O)c1cnccn1)C2 | inactive
19 | CO[C@H]1CN(C)C(=O)c2ccc(NC(=O)NC(C)C)cc2OC[C@@H](C)N(Cc2ccc(-c3ccccn3)cc2)C[C@H]1C | inactive
20 | COc1cc2c(cc1OC)-c1c(oc3cc4c(cc3c1=O)CCO4)CO2 | inactive
21 | C[C@@H]1CCCCO[C@@H](CN(C)S(=O)(=O)c2cccs2)[C@@H](C)CN([C@@H](C)CO)C(=O)c2cc(NC(=O)Cc3ccccc3)ccc2O1 | inactive
22 | Cc1cc(C(=O)Nc2cccc3c2O[C@H](CN(C)C(=O)NC2CCCCC2)[C@@H](C)CN([C@@H](C)CO)C3=O)n(C)n1 | inactive
23 | CCCC#Cc1cnc2c(c1)C(=O)N([C@H](C)CO)C[C@H](C)[C@@H](CN(C)S(=O)(=O)c1cn(C)cn1)O2 | inactive
24 | CO[C@H]1CN(C)C(=O)c2ccc(NS(=O)(=O)CC(F)(F)F)cc2OC[C@H](C)N(C(=O)c2ccc3c(c2)OCO3)C[C@H]1C | inactive

Row | SMILES | cytotoxicity call
25 | C[C@@H]1CN([C@H](C)CO)C(=O)Cc2cc(NS(=O)(=O)c3ccc(F)cc3)ccc2O[C@H]1CN(C)S(=O)(=O)c1ccc(F)cc1 | inactive
26 | C[C@@H]1CCCCO[C@H](CN(C)CC2CC2)[C@H](C)CN([C@@H](C)CO)C(=O)c2cc(NC(=O)Nc3ccc(C(F)(F)F)cc3)ccc2O1 | active
27 | O=C(C[C@H]1C[C@H]2c3cc(NC(=O)NC4CCCC4)ccc3O[C@H]2[C@H](CO)O1)NCc1ccc(-c2ccccc2)cc1 | inactive
28 | CC(C)(O)C1CCC(C)(C2C(O)CC3(C)C4CC(OC5OC(CO)C(O)C(O)C5O)C5C(C)(C)C(OC6OCC(O)C(O)C6O)CCC56CC46CCC23C)O1 (stereo unspecified) | inactive
29 | C[C@@H]1CN([C@H](C)CO)C(=O)c2cccc(NC(=O)c3nc4ccccc4s3)c2O[C@H]1CN(C)CC1CCCCC1 | inactive
30 | C[C@@H]1CN([C@@H](C)CO)C(=O)Cc2cc(NC(=O)Nc3cccc4ccccc34)ccc2O[C@@H]1CN(C)Cc1ccc(Cl)c(Cl)c1 | active
31 | C[C@@H]1CCCCO[C@@H](CN(C)C(=O)Nc2ccc(F)cc2)[C@H](C)CN([C@H](C)CO)C(=O)c2cc(NS(=O)(=O)c3ccc(Cl)cc3)ccc2O1 | active
32 | C[C@H](CO)N1C[C@H](C)[C@@H](CN(C)C(=O)c2ccncc2)Oc2cc(C#Cc3ccncc3)ccc2S1(=O)=O | active
33 | C[C@@H]1CN([C@H](C)CO)C(=O)Cc2cc(NC(=O)C3CCCCC3)ccc2O[C@@H]1CN(C)Cc1ccc(-c2ccccc2)cc1 | active
34 | Cc1noc(C)c1NC(=O)N(C)C[C@@H]1Oc2ccc(NC(=O)c3ccncc3)cc2C(=O)N([C@@H](C)CO)C[C@H]1C | inactive
35 | C[C@@H]1CCCCO[C@H](CN(C)C(=O)Nc2ccc3c(c2)OCO3)[C@H](C)CN([C@@H](C)CO)C(=O)c2cc(NS(=O)(=O)c3ccc(Cl)cc3)ccc2O1 | inactive
36 | OCc1ccccc1O | inactive
37 | C[C@H](CO)N1C[C@H](C)[C@H](CN(C)C(=O)Nc2ccc(N3CCCCC3)cc2)OCc2cnnn2CCCC1=O | inactive
38 | O=C1c2ccccc2[C@](Cc2ccccc2I)(C(=O)NCc2ccccc2)[C@H](c2ccc(CO)cc2)N1Cc1ccccc1C(F)(F)F | inactive
39 | CO[C@H]1CN(C)C(=O)c2cc(NS(C)(=O)=O)ccc2OC[C@H](C)N(S(C)(=O)=O)C[C@H]1C | inactive
40 | C[C@@H]1CN([C@H](C)CO)C(=O)c2cc(NC(=O)C3CCCCC3)ccc2O[C@@H]1CN(C)Cc1ccc(Oc2ccccc2)cc1 | active
41 | COc1ccc(NC(=O)Nc2ccc3c(c2)C(=O)N([C@H](C)CO)C[C@@H](C)[C@@H](CN(C)Cc2ccncc2)OCCCC[C@H](C)O3)cc1 | inactive
42 | C[C@@H]1CCCCO[C@@H](CN(C)CC2CC2)[C@H](C)CN([C@@H](C)CO)C(=O)c2cc(NC(=O)Nc3cccc4ccccc34)ccc2O1 | inactive
43 | C[C@@H]1CCCCO[C@@H](CN(C)CC2CCCCC2)[C@@H](C)CN([C@H](C)CO)C(=O)c2cc(NC(=O)Nc3ccc(F)cc3)ccc2O1 | inactive
44 | C[C@@H]1CN([C@H](C)CO)C(=O)c2c(c3ccccc3n2C)-c2ccccc2CO[C@@H]1CN(C)S(=O)(=O)c1cn(C)cn1 | inactive
45 | C[C@H]1CC[C@@H]2C(C(=O)O[C@H]3[C@H]4O[C@@]4(C)[C@H]4[C@@H](O[C@H]5O[C@@H](CO)[C@@H](O)[C@@H](O)[C@@H]5O)OC=C[C@@]34O)=CO[C@H](O[C@H]3O[C@@H](CO)[C@@H](O)[C@@H](O)[C@@H]3O)[C@@H]21 | inactive
46 | C[C@@H]1CN([C@H](C)CO)C(=O)c2cc(NS(=O)(=O)c3ccccc3)ccc2O[C@@H](C)CCCCO[C@@H]1CN(C)C(=O)NC1CCCCC1 | inactive
47 | CC(C)NC(=O)N(C)C[C@@H]1Oc2ccc(NC(=O)CCC(F)(F)F)cc2C(=O)N([C@H](C)CO)C[C@@H]1C | inactive
48 | C[C@H](CO)N1C[C@H](C)[C@H](CN(C)Cc2ccc(C(F)(F)F)cc2)Oc2ccc(NC(=O)C3CCCCC3)cc2CC1=O | inactive

Row | SMILES | cytotoxicity call
49 | C[C@H](CO)N1C[C@H](C)[C@@H](CN(C)Cc2ccc(C(F)(F)F)cc2)Oc2ccc(NC(=O)Cc3ccccc3)cc2C1=O | inactive
50 | C[C@@H]1CN([C@@H](C)CO)C(=O)c2cc(-c3ccc(C(=O)N(C)C)cc3)cnc2O[C@H]1CN(C)C(=O)CN(C)C | inactive
51 | C[C@H](CO)N1C[C@H](C)[C@@H](CN(C)Cc2cncnc2)Oc2ncc(C#C[C@@H](C)O)cc2C1=O | inactive
52 | CC(C)NC(=O)N(C)C[C@@H]1Oc2ccc(NC(=O)C3CCCCC3)cc2CC(=O)N([C@@H](C)CO)C[C@@H]1C | inactive
53 | COc1ccc(CN(C)C[C@@H]2OCCCC[C@H](C)Oc3ccc(NC(=O)Nc4ccc(F)cc4)cc3C(=O)N([C@H](C)CO)C[C@@H]2C)cc1 | active
54 | C[C@@H]1CN([C@@H](C)CO)C(=O)c2cc(NC(=O)Nc3ccc4c(c3)OCO4)ccc2O[C@H]1CN(C)Cc1ccc(Cl)c(Cl)c1 | active
55 | Cc1noc(C)c1S(=O)(=O)N(C)C[C@H]1OCCCC[C@H](C)Oc2ccc(NC(=O)Nc3ccccc3)cc2C(=O)N([C@H](C)CO)C[C@@H]1C | inactive
56 | C[C@H](CO)N1C[C@H](C)[C@H](CN(C)CC2CC2)OCCCC[C@H](C)Oc2ccc(NC(=O)Nc3ccc(C(F)(F)F)cc3)cc2C1=O | active
57 | C[C@@H]1CN([C@@H](C)CO)C(=O)c2cc(NC(=O)Cc3cn(C)c4ccccc34)ccc2O[C@H]1CN(C)Cc1ccc(-c2ccccc2)cc1 | inactive
58 | C[C@@H]1CN([C@@H](C)CO)C(=O)c2cc(NC(=O)Nc3ccccc3)ccc2O[C@H]1CN(C)S(=O)(=O)c1cn(C)cn1 | inactive
59 | Nc1cccc(=O)[nH]1 | inactive
60 | Cc1c(NC(C)C)c(=O)n(-c2ccccc2)n1C.Cl | inactive
61 | CCCCCCCCCCCCCCCC(=O)OC[C@@H](NC(=O)C(Cl)Cl)[C@H](O)c1ccc([N+](=O)[O-])cc1 | inactive
62 | O=C(C[C@@H]1C[C@@H]2c3cc(NC(=O)Nc4ccc(C(F)(F)F)cc4)ccc3O[C@@H]2[C@@H](CO)O1)NCc1ccc(Cl)cc1 | inactive
63 | COc1ccc(S(=O)(=O)N(C)C[C@@H]2Oc3ccc(NC(=O)Cn4cnnn4)cc3CC(=O)N([C@H](C)CO)C[C@@H]2C)cc1 | inactive
64 | CCCNC(=O)N1C[C@]2(CCN(CC2)S(=O)(=O)c2ccc(cc2)OC)c2c(n(c3cc(ccc23)OC)C)[C@@H]1CO | active
65 | C[C@H]1CN([C@@H](C)CO)C(=O)Cc2cc(NS(=O)(=O)c3ccccc3)ccc2O[C@H]1CN(C)Cc1ccc2c(c1)OCO2 | inactive
66 | C[C@H](CO)N1C[C@H](C)[C@H](CN(C)C(=O)Nc2cccc3ccccc23)Oc2ccc(NC(=O)Cn3cnnn3)cc2CC1=O | inactive
67 | C=CC(C)(O)CCC=C(C)C (stereo unspecified) | inactive
68 | CC1c2cccc(O)c2C(=O)C2=C(O)C3(O)C(=O)C(C(N)=O)=C(O)C(N(C)C)C3C(O)C21.Cl (stereo unspecified) | inactive
69 | C[C@@H]1CN([C@H](C)CO)C(=O)c2cccc(NC(=O)c3ccncc3)c2O[C@@H]1CN(C)S(=O)(=O)c1cccs1 | active
70 | C[C@H](CO)N1C[C@H](C)[C@H](CN(C)C(=O)Nc2ccc(C(C)(C)C)cc2)OCc2cnnn2CCCC1=O | inactive
71 | C[C@H]1CN([C@@H](C)CO)C(=O)c2cccc(NS(=O)(=O)c3ccc(F)cc3)c2O[C@H]1CN(C)S(=O)(=O)c1ccccc1 | inactive
